The text below walks through data of article PMC7862700, “An all-to-all approach to the identification of sequence-specific readers for epigenetic DNA modifications on cytosine”.

Common to all, as to assay: DAPPL (digital affinity profiling via proximity ligation, sequencing); 10 mM Tris-HCl pH 7.5, 50 mM NaCl, 1 mM DTT, 4% glycerol, room temperature, 30 min; GST-TFs on glutathione beads, 16-mer random dsDNA library, 0.1% formaldehyde crosslink after washing; high values mean tight binding
Holding throughout (conditions): protein: recombinant; tags: N-terminal GST; dsDNA, one strand shown

For one test, the target named is T1, FLI1 (Homo sapiens, UniProt Q01543 1-452).
T1 sequence: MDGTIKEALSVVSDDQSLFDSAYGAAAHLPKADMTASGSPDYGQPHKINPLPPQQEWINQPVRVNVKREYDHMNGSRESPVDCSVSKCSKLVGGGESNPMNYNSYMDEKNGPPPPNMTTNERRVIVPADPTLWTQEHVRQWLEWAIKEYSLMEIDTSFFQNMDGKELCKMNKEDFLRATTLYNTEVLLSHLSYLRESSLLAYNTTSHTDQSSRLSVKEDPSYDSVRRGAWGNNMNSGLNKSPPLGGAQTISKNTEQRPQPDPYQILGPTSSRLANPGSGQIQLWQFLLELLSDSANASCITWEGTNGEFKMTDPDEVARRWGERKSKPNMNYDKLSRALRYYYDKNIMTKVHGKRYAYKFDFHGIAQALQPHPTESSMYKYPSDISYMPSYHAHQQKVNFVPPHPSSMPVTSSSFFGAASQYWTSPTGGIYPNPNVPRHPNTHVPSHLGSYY
In outline:
(§1)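 Each value of binding signal is a hexamer's read frequency for a factor divided by the same hexamer's frequency in the tag-only sample. Barcoded, bead-captured GST fusions of human transcription factors made in yeast were pooled with that sample and incubated with 200 nmole of a random double-stranded 16-mer DNA library in Tris/NaCl/DTT/glycerol buffer at room temperature for 30 min. Washing, 0.1% formaldehyde crosslinking, proximity ligation, PCR and Illumina NextSeq500 sequencing followed.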

The target of the next test is T2, ELK1 (Homo sapiens, UniProt P19419 1-428).
T2 sequence: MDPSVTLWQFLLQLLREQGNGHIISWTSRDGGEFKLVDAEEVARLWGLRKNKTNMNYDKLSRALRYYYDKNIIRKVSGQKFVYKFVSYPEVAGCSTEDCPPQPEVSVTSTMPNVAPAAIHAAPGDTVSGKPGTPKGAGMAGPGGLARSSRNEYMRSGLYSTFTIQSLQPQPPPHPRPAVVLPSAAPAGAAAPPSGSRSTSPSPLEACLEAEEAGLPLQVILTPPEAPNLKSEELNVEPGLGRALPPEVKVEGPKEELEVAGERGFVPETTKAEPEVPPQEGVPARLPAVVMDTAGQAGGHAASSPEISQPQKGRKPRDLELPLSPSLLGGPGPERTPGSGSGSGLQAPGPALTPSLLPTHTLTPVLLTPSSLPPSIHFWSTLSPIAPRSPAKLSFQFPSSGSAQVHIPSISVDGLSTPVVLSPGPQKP
In outline: as §1

A further test deals with T3, GABPA (Homo sapiens, UniProt Q06546 1-454).
T3 sequence: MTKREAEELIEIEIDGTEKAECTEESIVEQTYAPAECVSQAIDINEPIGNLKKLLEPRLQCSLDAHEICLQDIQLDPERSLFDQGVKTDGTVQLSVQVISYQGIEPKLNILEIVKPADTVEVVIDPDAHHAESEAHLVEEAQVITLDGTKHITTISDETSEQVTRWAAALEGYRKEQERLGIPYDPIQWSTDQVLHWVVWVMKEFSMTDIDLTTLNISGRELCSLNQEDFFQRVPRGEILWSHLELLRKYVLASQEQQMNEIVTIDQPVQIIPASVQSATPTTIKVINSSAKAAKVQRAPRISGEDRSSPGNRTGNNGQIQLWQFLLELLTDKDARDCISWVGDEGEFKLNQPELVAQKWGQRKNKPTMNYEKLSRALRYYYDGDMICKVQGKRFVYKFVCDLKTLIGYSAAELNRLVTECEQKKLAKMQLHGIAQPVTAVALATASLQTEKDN
In outline: as §1

The next test has as its target ELF1 (Homo sapiens, UniProt P32519 1-619). Summed up:
as §1

A further test concerns the target T4, EHF (Homo sapiens, UniProt Q9NZC4 1-300).
T4 sequence: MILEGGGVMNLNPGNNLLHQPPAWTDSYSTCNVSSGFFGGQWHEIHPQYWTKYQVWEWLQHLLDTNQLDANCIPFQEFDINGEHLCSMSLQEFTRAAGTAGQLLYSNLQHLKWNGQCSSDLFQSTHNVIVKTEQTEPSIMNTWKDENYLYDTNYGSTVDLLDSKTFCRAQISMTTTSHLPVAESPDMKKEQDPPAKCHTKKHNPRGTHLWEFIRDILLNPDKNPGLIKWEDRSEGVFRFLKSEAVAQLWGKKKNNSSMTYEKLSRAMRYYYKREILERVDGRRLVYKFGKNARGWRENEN
Summed up: as §1

For another test, the target named is T5, ELK3 (Homo sapiens, UniProt P41970 1-407).
T5 sequence: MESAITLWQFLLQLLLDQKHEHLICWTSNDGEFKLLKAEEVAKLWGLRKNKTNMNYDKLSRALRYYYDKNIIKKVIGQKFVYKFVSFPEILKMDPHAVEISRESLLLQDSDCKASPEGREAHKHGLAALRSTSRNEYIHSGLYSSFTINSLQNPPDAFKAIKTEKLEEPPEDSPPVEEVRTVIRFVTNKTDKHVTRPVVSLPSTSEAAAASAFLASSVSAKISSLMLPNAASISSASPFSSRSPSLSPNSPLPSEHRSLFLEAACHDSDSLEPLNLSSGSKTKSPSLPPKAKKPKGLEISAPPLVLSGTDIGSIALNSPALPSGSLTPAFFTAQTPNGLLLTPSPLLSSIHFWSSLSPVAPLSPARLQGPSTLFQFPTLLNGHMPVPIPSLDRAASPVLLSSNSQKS
In outline:
as §1

The target in the next test is T6, ELF3 (Homo sapiens, UniProt P78545 1-371).
T6 sequence: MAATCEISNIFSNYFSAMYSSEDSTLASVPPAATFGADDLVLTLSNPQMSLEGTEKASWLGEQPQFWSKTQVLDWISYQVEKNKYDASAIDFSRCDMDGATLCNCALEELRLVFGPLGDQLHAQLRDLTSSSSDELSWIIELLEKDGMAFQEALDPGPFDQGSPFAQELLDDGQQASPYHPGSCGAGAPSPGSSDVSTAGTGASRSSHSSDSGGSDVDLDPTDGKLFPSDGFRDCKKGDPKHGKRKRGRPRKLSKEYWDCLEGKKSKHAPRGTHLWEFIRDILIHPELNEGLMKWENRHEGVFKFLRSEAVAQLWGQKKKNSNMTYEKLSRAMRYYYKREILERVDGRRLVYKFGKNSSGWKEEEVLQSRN
Summed up: as §1

The target in a further test is T7, ERF (Homo sapiens, UniProt P50548 1-548).
T7 sequence: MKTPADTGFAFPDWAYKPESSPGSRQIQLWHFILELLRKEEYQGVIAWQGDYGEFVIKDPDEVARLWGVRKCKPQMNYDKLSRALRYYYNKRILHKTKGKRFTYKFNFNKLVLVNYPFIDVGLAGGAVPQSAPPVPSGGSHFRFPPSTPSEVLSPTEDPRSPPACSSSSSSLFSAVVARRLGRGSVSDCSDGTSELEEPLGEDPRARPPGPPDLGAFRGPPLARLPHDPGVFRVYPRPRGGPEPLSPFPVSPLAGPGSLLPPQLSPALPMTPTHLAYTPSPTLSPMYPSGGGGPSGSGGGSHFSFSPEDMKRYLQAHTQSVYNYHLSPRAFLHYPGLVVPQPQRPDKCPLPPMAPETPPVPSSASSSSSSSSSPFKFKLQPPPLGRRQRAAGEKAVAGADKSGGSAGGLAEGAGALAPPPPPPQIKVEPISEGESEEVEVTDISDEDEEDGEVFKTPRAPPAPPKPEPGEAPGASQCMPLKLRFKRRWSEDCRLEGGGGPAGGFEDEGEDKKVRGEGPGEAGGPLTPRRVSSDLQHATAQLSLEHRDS
Summed up: as §1

Another test addresses T8, ETV3L (Homo sapiens, UniProt Q6ZN32 1-361).
T8 sequence: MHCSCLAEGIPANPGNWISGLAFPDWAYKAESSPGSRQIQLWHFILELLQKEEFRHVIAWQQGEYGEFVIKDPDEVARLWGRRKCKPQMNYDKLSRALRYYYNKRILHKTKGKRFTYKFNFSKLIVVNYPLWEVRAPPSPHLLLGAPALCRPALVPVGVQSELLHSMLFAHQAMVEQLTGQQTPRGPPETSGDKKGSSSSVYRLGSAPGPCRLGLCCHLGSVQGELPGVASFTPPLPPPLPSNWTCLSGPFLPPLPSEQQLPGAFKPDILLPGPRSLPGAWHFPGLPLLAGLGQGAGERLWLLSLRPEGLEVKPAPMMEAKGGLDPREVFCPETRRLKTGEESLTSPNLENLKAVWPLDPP
In outline:
as §1

For a further test, the target named is T9, ETV7 (Homo sapiens, UniProt Q9Y603 1-341).
T9 sequence: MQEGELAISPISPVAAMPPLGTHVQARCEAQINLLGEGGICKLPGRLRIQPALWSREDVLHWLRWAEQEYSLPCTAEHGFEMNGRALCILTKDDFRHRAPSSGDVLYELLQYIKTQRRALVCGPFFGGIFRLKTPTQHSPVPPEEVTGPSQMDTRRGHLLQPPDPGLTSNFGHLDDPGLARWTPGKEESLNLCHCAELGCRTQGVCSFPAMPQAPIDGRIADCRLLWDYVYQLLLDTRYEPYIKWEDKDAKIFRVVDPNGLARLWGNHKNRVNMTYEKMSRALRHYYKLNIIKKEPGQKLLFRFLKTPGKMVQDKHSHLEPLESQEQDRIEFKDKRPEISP
In outline: as §1

In a further test the target is T10, ETV3 (Homo sapiens, UniProt P41162-2 1-143).
T10 sequence: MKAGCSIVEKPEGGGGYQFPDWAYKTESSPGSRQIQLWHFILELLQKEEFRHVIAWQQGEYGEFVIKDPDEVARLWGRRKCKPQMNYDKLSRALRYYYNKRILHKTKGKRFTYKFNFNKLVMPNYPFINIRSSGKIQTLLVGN
In outline: as §1

Another test deals with ETV6 (Homo sapiens, UniProt P41212 1-452). Summed up: as §1
In a further test the target is SPIB (Homo sapiens, UniProt Q01892 1-262). Summed up: as §1
The next test deals with ETV1 (Homo sapiens, UniProt P50549 1-477). In outline:
as §1

The target of a further test is T11, ETS2 (Homo sapiens, UniProt P15036 1-469).
T11 sequence: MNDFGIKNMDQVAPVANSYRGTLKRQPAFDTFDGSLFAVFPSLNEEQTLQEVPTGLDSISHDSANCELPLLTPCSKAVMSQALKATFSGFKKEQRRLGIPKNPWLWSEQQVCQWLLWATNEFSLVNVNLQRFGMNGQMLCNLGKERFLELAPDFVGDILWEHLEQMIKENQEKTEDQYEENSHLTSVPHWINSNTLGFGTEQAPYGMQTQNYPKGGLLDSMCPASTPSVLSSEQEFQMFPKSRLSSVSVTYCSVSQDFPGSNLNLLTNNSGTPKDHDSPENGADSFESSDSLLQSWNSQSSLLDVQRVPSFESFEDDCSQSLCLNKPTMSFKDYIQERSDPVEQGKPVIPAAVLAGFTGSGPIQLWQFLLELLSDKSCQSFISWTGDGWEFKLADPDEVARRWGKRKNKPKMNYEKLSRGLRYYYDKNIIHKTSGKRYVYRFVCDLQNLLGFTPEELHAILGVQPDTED
Summed up: as §1

Chain of ELF1 (P32519 whole entry): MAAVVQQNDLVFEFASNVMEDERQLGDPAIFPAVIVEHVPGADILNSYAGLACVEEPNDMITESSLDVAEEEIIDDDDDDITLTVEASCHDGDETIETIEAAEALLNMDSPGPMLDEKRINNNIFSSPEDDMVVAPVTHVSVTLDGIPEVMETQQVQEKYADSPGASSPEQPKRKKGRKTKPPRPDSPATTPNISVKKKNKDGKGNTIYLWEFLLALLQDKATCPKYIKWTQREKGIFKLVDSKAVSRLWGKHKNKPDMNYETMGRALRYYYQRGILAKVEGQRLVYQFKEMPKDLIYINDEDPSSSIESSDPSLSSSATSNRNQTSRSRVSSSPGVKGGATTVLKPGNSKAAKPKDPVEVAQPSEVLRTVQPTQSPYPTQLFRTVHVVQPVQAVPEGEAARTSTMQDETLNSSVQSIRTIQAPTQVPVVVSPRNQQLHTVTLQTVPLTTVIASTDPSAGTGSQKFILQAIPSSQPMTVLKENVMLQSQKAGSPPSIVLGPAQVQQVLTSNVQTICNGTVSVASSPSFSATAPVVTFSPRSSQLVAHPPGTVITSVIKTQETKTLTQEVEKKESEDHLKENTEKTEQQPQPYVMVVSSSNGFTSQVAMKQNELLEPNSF
Chain of ETV6 (P41212 whole entry): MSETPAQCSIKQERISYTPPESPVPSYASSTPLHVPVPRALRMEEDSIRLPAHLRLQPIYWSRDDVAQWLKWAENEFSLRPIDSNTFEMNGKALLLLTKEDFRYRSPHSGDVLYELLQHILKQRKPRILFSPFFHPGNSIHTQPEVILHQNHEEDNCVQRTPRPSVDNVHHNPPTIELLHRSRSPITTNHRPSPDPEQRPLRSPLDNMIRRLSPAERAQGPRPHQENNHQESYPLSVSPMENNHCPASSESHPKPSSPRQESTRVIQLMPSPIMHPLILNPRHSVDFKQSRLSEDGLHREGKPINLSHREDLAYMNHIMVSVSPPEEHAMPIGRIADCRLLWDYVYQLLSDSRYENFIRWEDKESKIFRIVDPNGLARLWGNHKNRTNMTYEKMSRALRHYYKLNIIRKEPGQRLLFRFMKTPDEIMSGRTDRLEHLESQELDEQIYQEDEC
Chain of SPIB (Q01892 whole entry): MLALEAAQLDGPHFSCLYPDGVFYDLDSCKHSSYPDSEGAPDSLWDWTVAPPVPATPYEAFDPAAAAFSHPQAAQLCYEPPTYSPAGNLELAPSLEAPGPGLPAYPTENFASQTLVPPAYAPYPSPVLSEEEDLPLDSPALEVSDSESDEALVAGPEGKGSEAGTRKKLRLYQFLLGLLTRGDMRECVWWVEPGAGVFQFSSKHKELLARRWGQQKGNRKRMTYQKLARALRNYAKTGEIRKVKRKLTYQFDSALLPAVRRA
Chain of ETV1 (P50549 whole entry): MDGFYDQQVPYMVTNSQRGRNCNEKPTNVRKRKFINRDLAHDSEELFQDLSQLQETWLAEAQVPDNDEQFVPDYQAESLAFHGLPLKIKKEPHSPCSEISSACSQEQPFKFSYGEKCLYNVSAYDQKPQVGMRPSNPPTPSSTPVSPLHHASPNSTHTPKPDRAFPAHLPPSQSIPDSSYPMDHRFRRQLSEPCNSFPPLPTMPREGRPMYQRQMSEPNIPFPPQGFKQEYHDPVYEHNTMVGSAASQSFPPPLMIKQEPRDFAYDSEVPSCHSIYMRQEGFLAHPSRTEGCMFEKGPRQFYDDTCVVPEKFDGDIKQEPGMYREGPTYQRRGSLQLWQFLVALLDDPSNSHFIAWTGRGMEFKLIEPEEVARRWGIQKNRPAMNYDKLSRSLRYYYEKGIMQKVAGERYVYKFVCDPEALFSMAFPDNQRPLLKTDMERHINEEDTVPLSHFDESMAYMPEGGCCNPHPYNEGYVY

In the case of CTGGTG, the binding signal in the test with FLI1 is 1.01 fold enrichment (6-mer frequency, TF over GST control); in the test with ELK1 it was 1.05 fold enrichment (6-mer frequency, TF over GST control); with GABPA it was 1.01 fold enrichment (6-mer frequency, TF over GST control); with ELF1, 1.02 fold enrichment (6-mer frequency, TF over GST control); in the test with EHF it was 1.09 fold enrichment (6-mer frequency, TF over GST control); with ELK3, 1.15 fold enrichment (6-mer frequency, TF over GST control). Besides, the binding signal with ELF3 is 1.09 fold enrichment (6-mer frequency, TF over GST control); with ERF, 1.05 fold enrichment (6-mer frequency, TF over GST control); with ETV3L, 1.06 fold enrichment (6-mer frequency, TF over GST control); with ETV7 it was 1.04 fold enrichment (6-mer frequency, TF over GST control); in the test with ETV3 it was 1.03 fold enrichment (6-mer frequency, TF over GST control); in the test with ETV6, 1.03 fold enrichment (6-mer frequency, TF over GST control).
For GGATGG, the binding signal in the test with FLI1 is 1.02 fold enrichment (6-mer frequency, TF over GST control); with ELF1 it was 1.05 fold enrichment (6-mer frequency, TF over GST control); in the test with SPIB, 1.03 fold enrichment (6-mer frequency, TF over GST control); in the test with ELF3 it was 1.13 fold enrichment (6-mer frequency, TF over GST control); in the test with ETV1, 1.13 fold enrichment (6-mer frequency, TF over GST control); in the test with ERF, 1.05 fold enrichment (6-mer frequency, TF over GST control). The binding signal with ETV3L is 1.08 fold enrichment (6-mer frequency, TF over GST control); in the test with ETS2 it was 1.03 fold enrichment (6-mer frequency, TF over GST control); with ETV7, 1.06 fold enrichment (6-mer frequency, TF over GST control).
Consider GACGTT, for which the binding signal in the test with FLI1 is 1.05 fold enrichment (6-mer frequency, TF over GST control).
